# According to PubChem BioAssay AID1985 (Southern Research Specialized Biocontainment Screening …, 2009):
# The whole screen tested about 2,300 compounds, of which about 1,000 (43%) were called active. So high a share suggests a set chosen from earlier hits. The list shows a part of the results. Results with a measured potency or affinity are listed apart. Values without a mark were called inactive. No rule for the calls is given here.
# Experiment: PhoP regulon inhibitor project modified counter assay, GFP fluorescence readout, dose response (AID 1985)
# Conditions: S. Typhi, 4 h; series mostly up to 150 µM; inhibition: at the top concentration
row,Structure (SMILES),inhibition
1,CCN(CC)c1cc(C)c2cc(NC(=O)c3ccccc3F)ccc2n1,6.11%
2,COc1ccc(-n2cnc3c(sc4nc(N5CCOCC5)c5c(c43)CCCC5)c2=O)cc1,-5.75%
3,O=C(CCCCCn1c(=S)[nH]c2ccc(N3CCOCC3)cc2c1=O)NC1CCN(Cc2ccccc2)CC1,-1.01%
4,O=C(Nc1ccncc1)c1cc(-c2ccccn2)nc2ccccc12,26.8%
5,Cc1cc(Cl)ccc1OCC(=O)Nc1nc(-c2cccnc2)cs1,16.9%
6,CC(C)[C@H](NC(=O)c1ccccc1Cl)C(=O)Nc1nc(-c2ccccn2)cs1,-20.5%
7,CC1CC(C)CN(S(=O)(=O)c2ccc3c(c2)oc(=O)n3CC(=O)N(C)Cc2ccccc2)C1 (stereo not drawn),4.43%
8,COc1ccccc1Nc1nc(Cl)c(C=O)s1,20.2%
9,c1ccc2c(c1)CCc1ccccc1C2=C1CCNCC1,-28.7%
10,COc1ccc(Cn2nnnc2C(c2cc3ccc(OC)cc3[nH]c2=O)N2CCC(C)CC2)cc1 (stereo not drawn),0.02%
11,Clc1ccc(CN2CCN(/N=C/c3ccco3)CC2)cc1,-0.84%
12,CCOc1ccc(N2C(=O)S/C(=C\c3ccc(O)c(OC)c3)C2=O)cc1,14.3%
13,Fc1ccc(NC(=S)Nc2cc(-c3ccccc3)[nH]n2)cc1Cl,-10.5%
14,C/[N+]([O-])=C1\Cc2ccccc2C1=O,-7.55%
15,COc1ccc(CCN(C(=O)C(F)(F)F)C(C(=O)NC2CCCC2)c2cccs2)cc1 (stereo not drawn),10.9%
16,O=C(O)c1cccc(NC2=Nc3cccc4cccc2c34)c1,-3.67%
17,Cc1cc(C)c2c(N)c(C(=O)c3ccc(Cl)c(Cl)c3)sc2n1,-12.8%
18,COc1ccc(Cl)cc1N(C)C(=O)CCNC(=O)Cn1cnc2ccccc2c1=O,19.2%
19,Cc1cc(N2CCC(C)CC2)nc(NCc2ccccc2)n1,21.8%
20,COc1ccc(Nc2cc(C)nc(NCc3ccccc3)n2)cc1,20.2%
21,CN(C)C=NC(=O)c1cc(C(=O)c2ccc(Cl)cc2Cl)c[nH]1,26%
22,CCN(CC)CCN(C(=O)c1cccc([N+](=O)[O-])c1)c1nc2ccc(OC)cc2s1,33.3%
23,C=CCOc1ccc(Cl)cc1CNC1CCCC1,20.3%
24,O=C(COc1ccc(Br)cc1CNCCc1ccccc1)NCc1ccccc1,26.1%
25,CC(=O)c1c(C)[nH]c(C(=O)OCC(=O)NCC(C)C)c1C,-5.83%
26,Cc1c(CN(C)C)c2c(n1Cc1ccccc1)C(=O)c1ccc(Br)cc1-2,28%
27,NC(=O)c1ccc[n+]([C@H]2O[C@@H](COP(=O)([O-])OP(=O)(O)OC[C@H]3O[C@@H](n4cnc5c(N)ncnc54)[C@H](O)[C@@H]3O)[C@H](O)[C@@H]2O)c1,33.2%
28,CCOC(=O)C(NC(=O)c1cccnc1)(Nc1cccc(C)n1)C(F)(F)F (stereo not drawn),-7.66%
